# Records with an inconclusive call do not appear. Calls of active or inactive are those of the source. The calls were made as follows, unless noted: active = hit-call score of the fitted dose curve at least 0.9, where 1 is the maximum; inconclusive = response in the unintended direction; inactive = score below 0.9.
# Tests used:
# [1] = molecular target: human Retinoid X Receptor beta (RXRb), RXRB (gene 6257) (UniProt P28702); test: ATG_RXRb_TRANS: Attagene TRANS-FACTORIAL HepG2 Assay for human Retinoid X Receptor beta (RXRb) (AID 2283013)
# Sequence of human Retinoid X Receptor beta (RXRb), RXRB (gene 6257) (P28702 whole entry, looked up, the tested form may be a part): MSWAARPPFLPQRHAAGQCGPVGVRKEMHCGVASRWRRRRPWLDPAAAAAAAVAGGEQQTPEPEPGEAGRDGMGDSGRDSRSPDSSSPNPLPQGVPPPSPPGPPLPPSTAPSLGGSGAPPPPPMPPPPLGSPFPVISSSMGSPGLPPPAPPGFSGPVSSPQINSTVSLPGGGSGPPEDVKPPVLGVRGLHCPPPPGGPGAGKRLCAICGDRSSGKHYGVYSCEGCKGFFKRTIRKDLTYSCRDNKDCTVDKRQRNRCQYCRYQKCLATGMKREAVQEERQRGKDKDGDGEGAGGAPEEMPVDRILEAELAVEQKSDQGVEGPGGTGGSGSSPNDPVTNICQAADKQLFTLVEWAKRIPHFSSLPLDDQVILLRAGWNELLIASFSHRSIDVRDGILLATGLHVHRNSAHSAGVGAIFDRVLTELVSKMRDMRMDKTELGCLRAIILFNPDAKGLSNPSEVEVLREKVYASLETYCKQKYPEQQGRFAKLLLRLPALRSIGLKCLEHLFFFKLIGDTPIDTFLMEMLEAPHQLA
# Summary of the method: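 HepG2 cells transiently transfected with multiplexed reporter units driven by GAL4-UAS and exogenous chimeric NR-Gal4 proteins; treated 24 h. Reporter mRNA measured by RT-PCR, 6-FAM labelling and capillary electrophoresis; gain-of-signal fitted versus DMSO baseline.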
# [2] = molecular target: Estrogen receptor beta (Homo sapiens) (UniProt Q92731); test: OT_ER_ERbERb_0480: Odyssey Thera (OT) 8-hour HEK293T Protein-Complementation Assay for Estrogen Receptor-beta/-beta Homodimer (AID 2283357);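 also: active means signal gain over DMSO baseline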
# Sequence of Estrogen receptor beta (Homo sapiens) (Q92731 whole entry, looked up, the tested form may be a part): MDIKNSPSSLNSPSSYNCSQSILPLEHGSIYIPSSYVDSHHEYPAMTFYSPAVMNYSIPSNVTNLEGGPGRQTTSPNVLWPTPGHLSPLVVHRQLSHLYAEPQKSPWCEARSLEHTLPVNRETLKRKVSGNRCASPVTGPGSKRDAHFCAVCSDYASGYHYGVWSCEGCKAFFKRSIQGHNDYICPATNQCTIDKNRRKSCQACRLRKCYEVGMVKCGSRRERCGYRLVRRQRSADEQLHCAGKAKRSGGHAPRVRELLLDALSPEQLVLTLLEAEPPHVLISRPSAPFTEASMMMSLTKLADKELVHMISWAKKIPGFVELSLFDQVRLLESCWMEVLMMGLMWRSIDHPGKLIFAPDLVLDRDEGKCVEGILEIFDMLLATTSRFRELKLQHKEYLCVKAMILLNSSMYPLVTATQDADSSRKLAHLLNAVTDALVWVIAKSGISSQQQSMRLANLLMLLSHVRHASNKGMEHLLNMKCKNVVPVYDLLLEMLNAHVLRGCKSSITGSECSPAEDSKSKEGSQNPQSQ
# Summary of the method: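 Fluorescence intensity, nuclear for agonists and nuclear plus cytoplasmic for antagonists, was quantified by laser scanning cytometry versus vehicle after 8 h treatment. The cells were HEK293T stably carrying ER beta LBD fragment-complementation partners.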
# [3] = molecular target: Retinoic acid receptor RXR-alpha (Homo sapiens) (UniProt P19793); test: OT_NURR1_NURR1RXRa_0480: Odyssey Thera (OT) 8-hour HEK293T Protein Complementation Assay for Nurr1/retinoid X receptor (RXR) (AID 2283385)
# Sequence of Retinoic acid receptor RXR-alpha (Homo sapiens) (P19793 whole entry, looked up, the tested form may be a part): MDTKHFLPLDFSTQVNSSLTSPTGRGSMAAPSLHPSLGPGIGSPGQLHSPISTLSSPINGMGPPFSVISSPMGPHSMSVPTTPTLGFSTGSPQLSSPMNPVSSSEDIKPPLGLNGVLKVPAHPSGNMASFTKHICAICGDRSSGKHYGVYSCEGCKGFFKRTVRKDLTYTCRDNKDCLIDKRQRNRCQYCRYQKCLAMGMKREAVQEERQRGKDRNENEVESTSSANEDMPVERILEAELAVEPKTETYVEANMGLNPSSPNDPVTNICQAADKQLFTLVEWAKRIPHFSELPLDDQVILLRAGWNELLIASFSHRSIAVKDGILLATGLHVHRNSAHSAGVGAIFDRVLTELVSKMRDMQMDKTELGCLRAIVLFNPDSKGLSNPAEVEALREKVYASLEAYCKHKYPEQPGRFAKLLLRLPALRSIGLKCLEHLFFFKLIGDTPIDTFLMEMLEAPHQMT
# Summary of the method: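 HEK293T cells expressing Nurr1 and RXRα fused to reporter fragments were dosed with compound for 8 hours. Complex formation was read as fluorescence intensity and analysed as gain of signal against DMSO as baseline.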
# [4] = molecular target: Retinoic acid receptor RXR-alpha (Homo sapiens) (UniProt P19793); test: OT_NURR1_NURR1RXRa_1440: Odyssey Thera (OT) 24-hour HEK293T Protein Complementation Assay for Nurr1/retinoid X receptor (RXR) (AID 2283386)
# Summary of the method: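 HEK293T cells were dosed with compound and read 24 h later by fluorescence intensity in a protein-fragment complementation format, where Nurr1–RXRα interaction reconstitutes a split reporter. Activity was fitted as gain of signal relative to DMSO baseline.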
# [5] = molecular target: Peroxisome proliferator-activated receptor gamma (Homo sapiens) (UniProt P37231); test: OT_PPARg_PPARgSRC1_1440: Odyssey Thera (OT) 24-hour Protein-Complementation Assay for Peroxisome Proliferator-activated Receptor Gamma/ SRC-1 Co-activator (AID 2283388);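 also: nuclear to cytoplasmic ratio of reconstituted Venus YFP fluorescence in fixed imaged cells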
# Sequence of Peroxisome proliferator-activated receptor gamma (Homo sapiens) (P37231 whole entry, looked up, the tested form may be a part): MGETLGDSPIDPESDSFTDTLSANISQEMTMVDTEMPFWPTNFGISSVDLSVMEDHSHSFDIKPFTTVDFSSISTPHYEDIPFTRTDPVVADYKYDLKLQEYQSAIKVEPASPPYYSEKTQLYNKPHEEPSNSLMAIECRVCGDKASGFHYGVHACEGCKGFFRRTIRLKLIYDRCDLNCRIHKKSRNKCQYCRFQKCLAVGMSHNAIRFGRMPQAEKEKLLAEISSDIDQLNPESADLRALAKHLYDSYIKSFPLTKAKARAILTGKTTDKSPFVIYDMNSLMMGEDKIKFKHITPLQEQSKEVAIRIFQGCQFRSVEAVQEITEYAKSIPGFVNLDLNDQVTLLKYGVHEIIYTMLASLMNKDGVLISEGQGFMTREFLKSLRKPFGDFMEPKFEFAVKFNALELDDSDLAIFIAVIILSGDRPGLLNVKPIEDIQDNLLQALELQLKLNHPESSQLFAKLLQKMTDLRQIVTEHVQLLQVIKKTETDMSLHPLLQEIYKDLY
# Summary of the method: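 Readout: nuclear-to-cytoplasmic 488 nm fluorescence ratio, ≥350 cells per image, 8 images per well, after 24 h compound exposure of HEK293T expressing PPARg/SRC-1 split-YFP fusions. Activity fitted in positive direction against DMSO.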
# [6] = ACEA_AR_agonist_AUC_viability: ACEA Biosciences xCELLigence Real-Time Cell Analysis on Androgen Receptor Agonism for Viability (AID 2283775);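 as to AC50: viability read 80 hours after compound addition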
# Summary of the method: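 Read-out is area under the impedance curve at 80 h post-dose in 22Rv1 cells, with DMSO as baseline and signal loss taken as reduced viability. Compounds ran in duplicate from 100 uM final.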
# [7] = ACEA_AR_antagonist_AUC_viability: ACEA Biosciences xCELLigence Real-Time Cell Analysis on Androgen Receptor Antagonism for Viability (AID 2283776);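 also: area under impedance growth curve at 80 h after dosing as viability; hits lower the growth signal relative to DMSO meaning cytotoxicity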
# Summary of the method: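 22Rv1 human prostate cancer cells were seeded on electrode plates, monitored overnight, then exposed to eight 1:4 dilutions from 100 uM final. Impedance-based growth kinetics at 80 h gave an AUC viability endpoint normalized to DMSO.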
# [8] = BSK_3C_TissueFactor: BioMAP Diversity Plus: 3C Assay for Tissue Factor Biomarker Activity (AID 2282997; active = hit-call score of the fitted dose curve at least 0.9, where 1 is the maximum; inactive = score below 0.9); conditions: BioMAP 3C HUVEC, tissue factor biomarker readout; actives raise or lower the signal
# Summary of the method: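 Human vascular primary cells (umbilical vein endothelium) received test chemical; Tissue Factor was determined by ELISA at 24 h, and both gain and loss of signal versus DMSO were fitted.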
# [9] = BSK_3C_uPAR: BioMAP Diversity Plus: 3C Assay for Urokinase-type plasminogen activator receptor (uPAR) Biomarker Activity (AID 2282998; active = hit-call score of the fitted dose curve at least 0.9, where 1 is the maximum; inactive = score below 0.9); conditions: BioMAP 3C HUVEC, uPAR biomarker ELISA; actives raise or lower the signal
# Summary of the method: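 Readout: ELISA for surface uPAR. System: human umbilical vein endothelial primary cells, 24 h after chemical exposure. Analysis: bidirectional fit, DMSO baseline.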
# [10] = BSK_3C_VCAM1: BioMAP Diversity Plus: 3C Assay for Vascular cell adhesion molecule 1 (VCAM1) Biomarker Activity (AID 2282999; active = hit-call score of the fitted dose curve at least 0.9, where 1 is the maximum; inactive = score below 0.9); conditions: BioMAP 3C HUVEC, VCAM1 ELISA, cytokine-stimulated; actives raise or lower the signal
# Summary of the method: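 Human umbilical vein endothelial cells (3C system), biomarker read by ELISA 24 h after dosing; bidirectional fit against DMSO baseline. Cytotoxicity tracked by SRB total-protein staining in parallel cultures at biomarker time.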
# [11] = BSK_4H_Eotaxin3: BioMAP Diversity Plus: 4H Assay for Eotaxin 3 Biomarker Activity (AID 2283000; active = hit-call score of the fitted dose curve at least 0.9, where 1 is the maximum; inactive = score below 0.9;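 as to outcome: CCL26 protein level quantified by ELISA in parallel with SRB cytotoxicity check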); conditions: primary human endothelial cells (HUVEC); actives raise or lower the signal
# Summary of the method: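 Readout is Eotaxin-3 (CCL26) level by ELISA in primary human umbilical vein endothelial cells harvested 24 h after chemical exposure; activity fitted in both directions against DMSO control.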
# [12] = read-out: Intercellular Adhesion Molecule 1 (ICAM1), ICAM1 (gene 3383); test: BSK_3C_ICAM1: BioMAP Diversity Plus: 3C Assay for Intercellular Adhesion Molecule 1 (ICAM1) Biomarker Activity (AID 2283003; active = hit-call score of the fitted dose curve at least 0.9, where 1 is the maximum; inactive = score below 0.9); conditions: primary human endothelial cells (HUVEC); actives raise or lower the signal
# Summary of the method: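 Primary human umbilical vein endothelial cells in the BioMAP 3C system were exposed to chemicals for 24 h, then ICAM-1 was quantified by ELISA. Activity was fitted bidirectionally against the DMSO negative control baseline.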
# [13] = BSK_3C_Proliferation: Cell Proliferation Assessment in the BioMAP Diversity Plus: 3C Assay (AID 2283006; active = hit-call score of the fitted dose curve at least 0.9, where 1 is the maximum; inactive = score below 0.9;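 as to AC50: potency may reflect either rise or fall in cell number versus DMSO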); conditions: primary human endothelial cells (HUVEC)
# Summary of the method: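 Human umbilical vein endothelial cells were grown sub-confluent and exposed to chemical for 48 h, then fixed with 10% TCA and stained with 0.1% sulforhodamine B; absorbance at 560 nm gave relative cell number, fitted bidirectionally against DMSO baseline.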
# [14] = read-out: E-selectin (Homo sapiens) (UniProt P16581); test: BSK_3C_Eselectin: BioMAP Diversity Plus: 3C Assay for Eselectin Biomarker Activity (AID 2283015; active = hit-call score of the fitted dose curve at least 0.9, where 1 is the maximum; inactive = score below 0.9;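 as to outcome: cell surface E-selectin protein quantified by ELISA 24 h after dosing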); conditions: primary human endothelial cells (HUVEC); actives raise or lower the signal
# Summary of the method: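 HUVEC, 3C stimulation; compound exposure 24 h; E-selectin by ELISA; gain- or loss-of-signal fitted bidirectionally vs DMSO baseline.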
# [15] = read-out: Interleukin-1 alpha (IL1a), IL1A (gene 3552); test: BSK_BE3C_IL1a: BioMAP Diversity Plus: BE3C Assay for Interleukin-1 alpha (IL1a) Biomarker Activity (AID 2283016; active = hit-call score of the fitted dose curve at least 0.9, where 1 is the maximum; inactive = score below 0.9); conditions: primary human bronchial epithelial cells; actives raise or lower the signal
# Summary of the method: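 Human primary bronchial epithelial cells (BE3C system) were dosed with compound and IL-1a measured by ELISA 24 h later. Activity was fitted bidirectionally against DMSO baseline; cytotoxicity was tracked in parallel cultures by SRB total-protein staining.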
# [16] = read-out: Plasminogen activator inhibitor-1 (PAI1), SERPINE1 (gene 5054); test: BSK_BE3C_PAI1: BioMAP Diversity Plus: BE3C Assay for Plasminogen activator inhibitor-1 (PAI1) Biomarker Activity (AID 2283037; active = hit-call score of the fitted dose curve at least 0.9, where 1 is the maximum; inactive = score below 0.9); conditions: primary human bronchial epithelial cells; actives raise or lower the signal
# Summary of the method: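 Human primary bronchial epithelial cells were exposed to chemical for 24 h, then PAI-1 was quantified by ELISA. Activity was fitted bidirectionally relative to the DMSO negative control baseline.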
# [17] = BSK_LPS_PGE2: BioMAP Diversity Plus: LPS Assay for Prostaglandin E2 (PGE2) Biomarker Activity (AID 2283082; active = hit-call score of the fitted dose curve at least 0.9, where 1 is the maximum; inactive = score below 0.9;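 as to AC50: secreted prostaglandin E2 measured by ELISA in LPS-stimulated co-culture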); conditions: primary human HUVEC with PBMC; actives raise or lower the signal
# Summary of the method: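 HUVEC plus PBMC co-culture stimulated with LPS; secreted PGE2 quantified by ELISA 24 h after chemical dosing. Activity fitted bidirectionally against DMSO as negative control and baseline; parallel SRB total-protein staining served as cytotoxicity check.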
# [18] = CCTE_Harrill_HTTr_CellCount_MCF7: CCTE's Cell Proliferation Assessment for the High-Throughput Transcriptomics (HTTr) Platform, Harrill Lab (AID 2284012);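 also: cells exposed to compound for six hours; intended direction is loss of nuclei count meaning fewer cells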
# Summary of the method: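 MCF-7 cells were exposed for 6 h to an eight-point dilution series; Hoechst-labeled nuclei were counted by high content imaging. Curves were fitted bidirectionally against DMSO as negative control and baseline, with signal loss indicating reduced cell count.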
# [19] = CCTE_Harrill_HTTr_Viability_MCF7: CCTE's 6-hour Cell Viability Assessment for the High-Throughput Transcriptomics (HTTr) Platform, in MCF-7 cells cultured in DMEM + 10% fetal bovine serum, Harrill Lab (AID 2284010; active = hit-call score of the fitted dose curve at least 0.9, where 1 is the maximum; inactive = score below 0.9)
# Summary of the method: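 Membrane integrity was scored by high-content imaging of propidium iodide dye exclusion after a 6 h exposure across an eight-point dilution series. Data were fitted bidirectionally relative to DMSO as negative control and baseline.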
# [20] = molecular target: Estrogen-related receptor gamma (Homo sapiens) (UniProt P62508); test: ATG_ERRg_TRANS: Attagene TRANS-FACTORIAL HepG2 Assay for human Estrogen-Related Receptor gamma (ERRg) (AID 2282977); conditions: HepG2 Attagene TRANS reporter, ERRg transactivation;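 also: hits increase reporter signal over DMSO so potencies reflect activators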
# Sequence of Estrogen-related receptor gamma (Homo sapiens) (P62508 whole entry, looked up, the tested form may be a part): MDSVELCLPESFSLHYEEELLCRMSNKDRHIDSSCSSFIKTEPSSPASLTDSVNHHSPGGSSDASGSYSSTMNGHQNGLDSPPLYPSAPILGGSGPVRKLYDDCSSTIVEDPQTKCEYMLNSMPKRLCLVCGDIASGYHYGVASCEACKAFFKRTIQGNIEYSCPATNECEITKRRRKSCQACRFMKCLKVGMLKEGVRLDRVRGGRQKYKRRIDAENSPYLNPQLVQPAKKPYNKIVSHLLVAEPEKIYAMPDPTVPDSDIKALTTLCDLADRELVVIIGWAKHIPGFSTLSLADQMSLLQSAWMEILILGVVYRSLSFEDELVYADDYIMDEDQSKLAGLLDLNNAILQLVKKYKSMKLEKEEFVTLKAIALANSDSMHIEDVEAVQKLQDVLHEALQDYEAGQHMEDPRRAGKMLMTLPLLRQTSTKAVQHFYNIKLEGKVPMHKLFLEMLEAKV
# Summary of the method: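 HepG2 cells transiently transfected with multiplexed GAL4-UAS reporter units and chimeric NR-Gal4 constructs were exposed to test chemicals for 24 h. Reporter mRNA was measured by RT-PCR, 6-FAM primer extension, HpaI digestion and capillary electrophoresis; gain-of-signal versus DMSO.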
# Sequence of E-selectin (Homo sapiens) (P16581 whole entry, looked up): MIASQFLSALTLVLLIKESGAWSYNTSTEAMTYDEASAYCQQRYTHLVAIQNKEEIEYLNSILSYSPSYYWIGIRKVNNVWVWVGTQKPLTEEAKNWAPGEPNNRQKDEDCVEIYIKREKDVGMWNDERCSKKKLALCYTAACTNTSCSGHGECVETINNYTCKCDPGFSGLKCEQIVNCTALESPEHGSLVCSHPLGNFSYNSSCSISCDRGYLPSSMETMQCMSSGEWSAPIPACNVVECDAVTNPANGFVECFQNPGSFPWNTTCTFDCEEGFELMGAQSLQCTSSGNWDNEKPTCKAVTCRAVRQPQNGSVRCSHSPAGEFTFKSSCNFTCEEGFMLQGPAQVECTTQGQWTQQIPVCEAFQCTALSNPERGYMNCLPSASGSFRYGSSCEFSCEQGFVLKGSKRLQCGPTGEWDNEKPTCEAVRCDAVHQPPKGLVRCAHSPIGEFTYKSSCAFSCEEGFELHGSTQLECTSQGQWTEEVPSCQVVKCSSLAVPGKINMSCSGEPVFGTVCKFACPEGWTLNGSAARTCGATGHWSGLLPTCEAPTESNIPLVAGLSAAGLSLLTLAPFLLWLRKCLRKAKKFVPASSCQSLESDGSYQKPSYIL
smiles,measurement,setting,value
CCCC=NO,outcome,[1],inactive
same,outcome,[2],inactive
same,outcome,[3],inactive
same,outcome,[4],inactive
same,outcome,[5],inactive
same,outcome,[6],inactive
same,outcome,[7],inactive
N#CC(c1ccccc1)c1ccccc1,AC50,[1],49.1 µM (active)
CCC(C)c1cc([N+](=O)[O-])cc([N+](=O)[O-])c1OC(=O)C=C(C)C (stereo unspecified),AC50,[8],9.89 µM (active)
same,AC50,[9],7.18 µM (active)
same,AC50,[10],20 µM (active)
same,AC50,[11],6.83 µM (active)
same,AC50,[12],30.4 µM (active)
same,AC50,[13],11.2 µM (active)
same,AC50,[14],14.4 µM (active)
same,AC50,[15],20.9 µM (active)
same,AC50,[16],11 µM (active)
same,AC50,[17],5.41 µM (active)
C[C@]12CC[C@H]3[C@@H](CC[C@@]45O[C@@H]4C(O)=C(C#N)C[C@]35C)[C@@H]1CC[C@@H]2O,outcome,[18],inactive
COc1cc(OC)c(OC)cc1C=O,outcome,[1],inactive
CC[N+](=O)[O-],outcome,[1],inactive
same,outcome,[2],inactive
same,outcome,[4],inactive
same,outcome,[5],inactive
same,outcome,[7],inactive
CCCCCCCCCCCC#N,outcome,[8],inactive
same,AC50,[9],37.8 µM (active)
same,AC50,[10],32.3 µM (active)
same,AC50,[11],27.5 µM (active)
same,outcome,[12],inactive
same,AC50,[13],32.2 µM (active)
same,AC50,[14],30.2 µM (active)
same,outcome,[15],inactive
same,outcome,[16],inactive
same,AC50,[17],32 µM (active)
[N-]=[N+]=CC(=O)OC[C@H](N)C(=O)O,outcome,[19],inactive
same,outcome,[18],inactive
CCc1cc(C)cc(CC)c1-c1c(OC(=O)C(C)(C)C)n2n(c1=O)CCOCC2,outcome,[8],inactive
same,AC50,[9],4 µM (active)
same,outcome,[10],inactive
same,AC50,[11],20 µM (active)
same,outcome,[12],inactive
same,outcome,[13],inactive
same,AC50,[14],5.7 µM (active)
same,outcome,[15],inactive
same,AC50,[16],6.89 µM (active)
same,outcome,[17],inactive
same,outcome,[19],inactive
O=C1Nc2ccc(Cl)cc2C(c2ccccc2)=NC1O (stereo unspecified),outcome,[1],inactive
same,outcome,[2],inactive
same,outcome,[3],inactive
same,outcome,[4],inactive
same,outcome,[5],inactive
same,outcome,[6],inactive
same,outcome,[7],inactive
same,outcome,[18],inactive
CCC(C)(C)O,outcome,[19],inactive
same,outcome,[18],inactive
N#Cc1cc(I)c(O)c(I)c1,outcome,[20],inactive
same,outcome,[19],inactive
C=CC(=O)OCC(CC)CCCC (stereo unspecified),outcome,[20],inactive
same,AC50,[8],28.9 µM (active)
same,outcome,[9],inactive
same,AC50,[10],20 µM (active)
same,outcome,[11],inactive
same,outcome,[12],inactive
same,AC50,[13],27.6 µM (active)
same,outcome,[1],inactive
same,outcome,[14],inactive
same,outcome,[15],inactive
same,outcome,[16],inactive
same,outcome,[17],inactive
same,outcome,[2],inactive
same,outcome,[3],inactive
same,outcome,[4],inactive
same,outcome,[5],inactive
same,AC50,[6],4.45 µM (active)
same,outcome,[7],inactive
same,outcome,[18],inactive
O=C(NCNC(=O)NC1C(=O)NC(=O)N1CO)NC1C(=O)NC(=O)N1CO (stereo unspecified),outcome,[20],inactive
same,AC50,[1],39.8 µM (active)
same,outcome,[3],inactive
same,AC50,[4],78 µM (active)
same,outcome,[5],inactive
same,outcome,[6],inactive
same,outcome,[7],inactive
CC1(C)C(=O)NC(=O)NC1=O,outcome,[1],inactive
CCOP(=O)(OCC)Oc1ccc([N+](=O)[O-])cc1,outcome,[3],inactive
same,outcome,[4],inactive
same,outcome,[5],inactive
O=S(=O)(O)OOS(=O)(=O)O,outcome,[1],inactive
same,outcome,[2],inactive
same,outcome,[3],inactive
same,outcome,[5],inactive
same,outcome,[6],inactive
same,outcome,[7],inactive
CN1C(=O)CCS(=O)(=O)C1c1ccc(Cl)cc1 (stereo unspecified),outcome,[19],inactive
same,outcome,[18],inactive
c1ccc(P(c2ccccc2)c2ccccc2)cc1,AC50,[2],25.4 µM (active)
same,outcome,[3],inactive
same,outcome,[4],inactive
same,outcome,[5],inactive
same,outcome,[7],inactive
CC(C)(Cl)Cl,outcome,[3],inactive
same,outcome,[4],inactive
same,outcome,[5],inactive
same,outcome,[6],inactive
same,AC50,[7],0.413 µM (active)
same,outcome,[19],inactive
same,outcome,[18],inactive
CC(C)CCCCCCCOP(=O)(Oc1ccccc1)Oc1ccccc1,AC50,[8],9.9 µM (active)
same,AC50,[9],12.1 µM (active)
same,AC50,[10],11.2 µM (active)
same,AC50,[11],20 µM (active)
same,AC50,[12],20 µM (active)
same,AC50,[13],10.1 µM (active)
same,outcome,[1],inactive
same,AC50,[14],20 µM (active)
same,AC50,[15],5.34 µM (active)
same,AC50,[16],3.97 µM (active)
same,AC50,[17],13.6 µM (active)

# Reference: PubChem BioAssay (EPA / NIEHS)
